Among the data in ChEMBL document CHEMBL3433997, “St. Jude Leishmania screening dataset” (2016) are inhibition values, retold here.

Common to all, as to format: functional
In assay [1] the target is Solute carrier family 2, facilitated glucose transporter member 1 (Homo sapiens) (UniProt P11166). Kind of assay: ST_JUDE_LEISH: Cytotoxicity at 2uM final concentration against transgenic Leishmania Mexicana promastigotes LmGLUT1 that are glucose transport deficient and complemented with the human glucose transporter GLUT1. Activity is measured by DNA content using SYBR green in vitro.

In assay [2] the target is Hexose transporter 1 (Plasmodium falciparum) (UniProt O97467). Nature of the assay: ST_JUDE_LEISH: Cytotoxicity at 2uM final concentration against transgenic Leishmania Mexicana promastigotes LmPfHT that are glucose transport deficient and complemented with the Plasmodium falciparum hexose transporter. Activity is measured by DNA content using SYBR green in vitro.
Assay [3] concerns the target Glucose transporter (Leishmania mexicana) (UniProt O61059). Kind of assay: ST_JUDE_LEISH: Cytotoxicity at 2uM final concentration against transgenic Leishmania Mexicana promastigotes LmGT2 that are glucose transport deficient and complemented with the L. Mexicana glucose transporter 2. Activity is measured by DNA content using SYBR green in vitro.

Solute carrier family 2, facilitated glucose transporter member 1 (Homo sapiens), sequence (P11166 whole entry): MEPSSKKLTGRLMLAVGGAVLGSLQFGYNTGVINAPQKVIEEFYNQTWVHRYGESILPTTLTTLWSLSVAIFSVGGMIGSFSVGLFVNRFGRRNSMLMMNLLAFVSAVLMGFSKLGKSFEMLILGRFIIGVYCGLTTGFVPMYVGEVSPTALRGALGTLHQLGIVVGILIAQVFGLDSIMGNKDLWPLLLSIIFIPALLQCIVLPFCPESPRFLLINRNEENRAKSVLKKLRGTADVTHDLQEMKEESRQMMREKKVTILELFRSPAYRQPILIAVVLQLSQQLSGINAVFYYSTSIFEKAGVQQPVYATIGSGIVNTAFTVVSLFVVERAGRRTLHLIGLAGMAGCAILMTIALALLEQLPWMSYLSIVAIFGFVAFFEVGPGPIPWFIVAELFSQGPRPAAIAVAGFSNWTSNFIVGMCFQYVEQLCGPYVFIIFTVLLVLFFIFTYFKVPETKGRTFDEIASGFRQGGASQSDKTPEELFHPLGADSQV

A word on the inhibition: it is the drop in the measured response relative to a control, in per cent. Consider `Cc1ccc(NC(=O)Nc2ccc(Br)cc2)cc1OCCN(C)C`, for which the inhibition in assay [1] came out at 5.98%; in assay [2], 3.65%; in assay [3], 2.82%.
As for `COc1ccc(NC(=O)c2cccc(Br)c2)cc1N1CCN(CCCCCCCN2CCN(c3cc(NC(=O)c4cccc(Br)c4)ccc3OC)CC2)CC1`, the inhibition in assay [1] was determined as 3.47%; in assay [2], 2.27%; in assay [3] it was 0.78%.
Take `COc1ccc2ccccc2c1CCCCN1CCN(CC(c2ccc(F)cc2)N2CCN(C(C)C)CC2)CC1` (stereo not drawn): the inhibition in assay [1] turned out to be 17.9%; in assay [2] it was 9.64%; in assay [3], 12.3%.
`N#Cc1ccc(C2CCN(CC[C@H](N)Cc3ccc(Cl)s3)CC2)cc1`: the inhibition was determined as 22.8% in assay [1], 10.7% in assay [2] and 15.8% in assay [3].
Take `Cc1cccc2nc(-c3ccc(-c4ccc(CN5CCN(CCO)CC5)cc4)cc3)[nH]c12`: the results for the inhibition in assay [1], in assay [2] and in assay [3] were 25.5%, 31.3% and 17.5%, respectively.
Regarding `COc1ccc2nccc([C@@H](O)CN3CCC(NC(=O)c4ccc5cc[nH]c5c4)CC3)c2c1`, the inhibition in assay [1] is 4.43%; in assay [2], 4.82%; in assay [3] it was 1.32%.
Regarding `CC(C)(CNC(=O)[C@H]1CCCN1)c1nc(-c2ccc(Cl)c(O)c2)c(-c2ccncc2)[nH]1`, the inhibition was found to be 8.17% in assay [1], 8.03% in assay [2] and 8.28% in assay [3].
Consider `O=C(/C=C/C=C/c1ccc(Cl)c(Cl)c1)NCCCCCN1CCCC2CCCCC21` (stereo not drawn), for which the inhibition in assay [1] was 13.3%; in assay [2], 12.3%; in assay [3] it was 13.2%.
Turning to `CN1CCC(C(=O)N(Cc2ccc(-c3ccc(CNCCc4ccc(S(C)(=O)=O)cc4)cn3)cc2)C2CCN(Cc3ccccc3)CC2)CC1`, the inhibition in assay [1] was found to be 3.07%; in assay [2], 2.62%; in assay [3], 5.75%.
Taken in the same sequence, the figures for `COc1ccc2c(NN=Cc3ccccc3Cl)ccnc2c1` were 3.65%, 4.27% and 4.32%.
Take `CCOc1cc(CC)ccc1C1CCN(CCCCNC(=O)c2ccc(NC(=O)c3ccc(Cl)cc3)cc2)CC1`: the inhibition in assay [1] is 4.23%; in assay [2], 2.23%; in assay [3] it was 4.97%.
For `CCCNCc1ccc(-c2ccc(CN(CCOC)C(=O)c3ccco3)cc2)nc1`, the values for the inhibition in assay [1], in assay [2] and in assay [3] were 0.5%, 0.17% and 2.77%, respectively.
In the same order, the values of `COc1cc2c(cc1OC)CN(CCCCNC(=O)c1ccc(NC(=O)c3cc(Cl)cc(Cl)c3)cc1)CC2` are 2.09%, 3.93% and 6.32%.
On to `CCC(CC)CN1C(=O)C(C)(c2ccccc2)N=C1N` (stereo not drawn), for which the inhibition is -1.13% in assay [1], -0.03% in assay [2] and -1.23% in assay [3].
As to `CC(C)CCNc1nc(NCc2ccccc2)c2cc(O)ccc2n1`, the inhibition was found to be 5.89% in assay [1], 5.74% in assay [2] and 1.03% in assay [3].
In the same order, the values of `Cc1cnc(CN(Cc2ccc(-c3ccc(CNCCc4ccc(S(C)(=O)=O)cc4)cn3)cc2)C(=O)c2ccc([N+](=O)[O-])c(C)c2)cn1` are 1.89%, 3.15% and 1.98%.
Consider `CC(=O)Nc1nc(C(=O)Nc2cccc(-c3cccc(-c4nc5cccc(C)c5[nH]4)c3)c2)cs1`, for which the inhibition in assay [1] came out at 6.67%; in assay [2], 1.89%; in assay [3], 14.6%.
For `Nc1nc(N)c2c(ccc3c2ccn3CCCC(F)(F)F)n1`, the inhibition in assay [1] was determined as 14.2%; in assay [2], 20.3%; in assay [3], 8.28%.
Take `N=C(NCC1CC1c1ccccc1)c1cccc(C(=N)NCC2CC2c2ccccc2)n1` (stereo not drawn): the inhibition in assay [1] worked out at 5.1%; in assay [2], 5.88%; in assay [3], 6.3%.
Taken in the same sequence, the figures for `Cn1c(N)c(C(=O)CSc2nnc(-c3cccs3)n2Cc2ccccc2)c(=O)n(C)c1=O` were 10.1%, 8.98% and 8.86%.
Consider `Cc1noc(C)c1-c1cccc(CNCc2cccc(-c3cccc(-c4nc5cc(C(F)(F)F)ccc5[nH]4)c3)c2)c1`, for which the values for the inhibition in assay [1], in assay [2] and in assay [3] were 0.14%, 1.85% and 0.61%, respectively.
As to `CC(C)c1sc(N2CCN(C)CC2)nc1C(=O)NCCc1ccc(Cl)c(Cl)c1`, the inhibition in assay [1] worked out at 2.62%; in assay [2], 2.93%; in assay [3], 2.34%.
In the same order, the values of `Cc1cc(CNCCCCCCNCc2cccc([N+](=O)[O-])c2)ccc1O` are 10.5%, 9.56% and 9.64%.
Take `O=C(NCc1cccs1)[C@H](Cc1ccccc1)Nc1ccnc(NCCc2ccc(F)cc2)n1`: the inhibition turned out to be 11.2% in assay [1], 9.62% in assay [2] and 9.52% in assay [3].
Taken in the same sequence, the figures for `Cc1nc(-c2cccc(Nc3nccc(NCC(O)c4cccc(C(F)(F)F)c4)n3)c2)cs1` (stereo not drawn) were 1.56%, 0.83% and -0.26%.
With `OCCCCCCNc1nc(NCc2ccccc2-c2ccc(C(F)(F)F)cc2)nc(N2CCNCC2)n1`, the inhibition in assay [1] is 1.31%; in assay [2] it was -1.2%; in assay [3] it was 0.81%.
In the same order, the values of `CS(=O)(=O)c1ccc(CNCc2ccc(-c3cccc(-c4nc5ccccc5[nH]4)c3)cc2)cc1` are 17.3%, 15.6% and 14%.
Turning to `CCN(CC)S(=O)(=O)c1ccc(CCOCCCCCNCC(O)c2cc(Cl)c(N)c(Cl)c2)s1` (stereo not drawn), the figures for the inhibition in assay [1], in assay [2] and in assay [3] were 2.8%, -2.21% and 1.26%, respectively.
Taken in the same sequence, the figures for `CC(C)C[C@H](NC(=O)c1cc2cc(OCCN3CCNCC3)ccc2o1)C(=O)NC1CC[C@@H](C)N(C(=O)Nc2ccc(Cl)cc2)CC1=O` (stereo partly drawn) were 3.2%, 5.04% and 3.85%.
Taken in the same sequence, the figures for `Cc1cc(N[C@@H](CC(C)C)C(=O)NCCc2ccccc2)nc(Nc2ccccc2)n1` were 4.26%, 5.37% and 2.63%.
Regarding `COc1ccc(S(=O)(=O)NC2CCN(c3ccnc4cc(Cl)ccc34)C2)cc1` (stereo not drawn), the inhibition stood at 4.03% in assay [1], 1.1% in assay [2] and 0.63% in assay [3].
